# Values joined by “and” are separate entries in the source; they are usually repeats but may differ in a detail not shown here. Equal entries are not always repeated. A number with no mark means an inactive call. Results filed as inconclusive are left out. Active and inactive are the calls of the source. Unless noted, calls follow the shape of the dose curve; as a rule, active = well fitted activation curve with a large enough effect; inconclusive = small, poorly fitted or top-dose-only effect; inactive = flat fitted curve, though single readings scatter.
# Test system: not listed separately
# Test: qHTS assay for small molecule agonists of the antioxidant response element (ARE) signaling pathway (AID 651741; active = well fitted activation curve with a large enough effect in the signal ratio; the % refers to the signal ratio; also: potency is read from the fitted curve at half-maximal effect; as to activation: % of control where 0% means no effect)
# Conditions: HepG2 ARE-bla reporter, beta-lactamase FRET ratio, 16 h; series mostly up to 96 µM
# Outline: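 Compounds in DMSO are pinned onto HepG2 ARE-bla cells (2,000/well) that were preincubated 5 h; plates stay 16 h at 37 C, then beta-lactamase activity is detected with LiveBLAzer B/G substrate by fluorescence.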
row,SMILES,Potency
1,CCCCCCCC/C=C\CCCCCCCC(=O)OC[C@@H](O)[C@H]1OC[C@H](O)[C@H]1O,inactive
2,CCCCCCCCCC(=O)O,inactive
3,COC(C)=O,inactive
4,CN(C)Cc1ccccc1,inactive
5,O=S(=O)(c1ccccc1)N(CC(F)(F)F)c1ccc(C(O)(C(F)(F)F)C(F)(F)F)cc1,27.3 µM (active)

# Test system: not listed separately
# Test: qHTS assay for small molecule activators of the p53 signaling pathway (AID 651743; active = well fitted activation curve with a large enough effect in the signal ratio, not every such curve was filed as active; the % refers to the signal ratio; also: % of control where 0% means no effect)
# Conditions: HCT-116 p53RE-bla, beta-lactamase FRET ratio, 16 h; hits give high values
# Outline: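 Cell-based beta-lactamase reporter (p53 response elements, HCT-116 background). After a 5-hour preincubation, cells received compound for 16 hours at 37 C; substrate development ran 2 hours at room temperature.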
row,SMILES,activation
1,CCCCCCCC/C=C\CCCCCCCC(=O)OC[C@@H](O)[C@H]1OC[C@H](O)[C@H]1O,1.59%
2,C=Cc1ccccc1,-0.864% and -2.45%
3,CCCCCCCCCC(=O)O,-0.571% and 9.23%
4,CC(=O)S[C@@H]1CC2=CC(=O)CC[C@]2(C)[C@H]2CC[C@@]3(C)[C@@H](CC[C@@]34CCC(=O)O4)[C@H]12,29.9%
5,CN(C)Cc1ccccc1,-3.48%
6,O=S(=O)(c1ccccc1)N(CC(F)(F)F)c1ccc(C(O)(C(F)(F)F)C(F)(F)F)cc1,23.4%
7,O=C(O)CC(O)(CC(=O)O)C(=O)O,-3% and -0.0659% and -0.0181%

# Test system: not listed separately
# Test: qHTS assay for small molecule activators of the nuclear factor-kappa B (NF-kB) signaling pathway (AID 651749; active = well fitted activation curve with a large enough effect in the signal ratio; the % refers to the signal ratio; also: % of control where 0% means no effect)
# Conditions: NF-kB-bla ME-180 cells, beta-lactamase FRET ratio, 16 h; hits give high values
# Outline: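 Screening used 2,000 ME-180 reporter cells per well exposed to pinned compound (23 nL) or DMSO; after 16 hr at 37C, beta-lactamase expression under NF-kB control was assessed through FRET.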
row,SMILES,activation
1,CCCCCCCC/C=C\CCCCCCCC(=O)OC[C@@H](O)[C@H]1OC[C@H](O)[C@H]1O,0.379%
2,C=Cc1ccccc1,-0.47% and -1.21%
3,CCCCCCCCCC(=O)O,-1.38% and -1.03%
4,CN(C)Cc1ccccc1,0.946%
5,O=C(O)CC(O)(CC(=O)O)C(=O)O,-0.675% and 0.892% and -1.06%

# Biological target: Tumor necrosis factor (Homo sapiens) (UniProt P01375)
# Test: qHTS assay to identify small molecules that stimulate Tumor Necrosis Factor-alpha (TNF-alpha) secretion (AID 651757; active = well fitted curve in the direction sought with a large enough effect in the signal ratio; the % refers to the signal ratio; also: 0% is about no effect)
# Conditions: Human cells, HTRF 665/615 ratio; series mostly up to 92.2 µM
# Outline: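 Read-out is HTRF, a TR-FRET sandwich of cryptate- and XL665-labeled anti-TNF-alpha antibodies detecting cytokine secreted by THP-1 cells. Cells had been incubated with test compounds at 37 C for 17 hrs beforehand.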
# Sequence of Tumor necrosis factor (Homo sapiens) (P01375 whole entry, looked up): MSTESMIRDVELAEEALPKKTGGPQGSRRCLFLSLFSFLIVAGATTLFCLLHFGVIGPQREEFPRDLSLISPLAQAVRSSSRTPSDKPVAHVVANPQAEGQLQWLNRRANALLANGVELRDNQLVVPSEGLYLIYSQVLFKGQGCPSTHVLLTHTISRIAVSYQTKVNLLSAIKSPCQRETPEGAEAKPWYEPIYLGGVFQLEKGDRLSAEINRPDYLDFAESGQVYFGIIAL
row,SMILES,outcome
1,C=Cc1ccccc1,inactive
2,CCCCCCCCCC(=O)O,inactive
3,COC(C)=O,inactive
4,CN(C)Cc1ccccc1,inactive
5,O=C(O)CC(O)(CC(=O)O)C(=O)O,inactive

# Test system: not listed separately
# Test: qHTS assay to identify small molecules that stimulate interleukin-8 (IL-8) secretion (AID 651758; active = well fitted activation curve with a large enough effect in the signal ratio; the % refers to the signal ratio; also: 0% is about no effect)
# Conditions: HTRF ratio (665/615); series mostly up to 92.2 µM
# Outline: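 THP-1, 2000 cells/well; cpd 16 h, 37 C; add cryptate + XL665 anti-IL-8 Abs; RT 1-3 h; TR-FRET read.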
row,SMILES,outcome
1,C=Cc1ccccc1,inactive
2,COC(C)=O,inactive
3,O=C(O)CC(O)(CC(=O)O)C(=O)O,inactive

# Test system: not listed separately
# Test: qHTS assay for environmental chemicals that activate the Aryl hydrocarbon Receptor (AhR) signaling pathway (AID 651777); also: % of control where 0% means no effect; nearly all actives have a fitted effect of over 15% in size
# Conditions: 1A2-DRE human hepatoma cells, luciferase, 24 h; hits give high values
# Outline: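 Stable CYP1A2 promoter/DRE-luciferase human hepatoma line treated 24 hr; One-Glo luminescence, 30 min RT.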
row,SMILES,activation
1,C=Cc1ccccc1,0.041% and 1.82%
2,COC(C)=O,0.269%
3,CC(=O)S[C@@H]1CC2=CC(=O)CC[C@]2(C)[C@H]2CC[C@@]3(C)[C@@H](CC[C@@]34CCC(=O)O4)[C@H]12,-3.59%
4,CN(C)Cc1ccccc1,-1.16%
5,O=S(=O)(c1ccccc1)N(CC(F)(F)F)c1ccc(C(O)(C(F)(F)F)C(F)(F)F)cc1,5.58%
6,O=C(O)CC(O)(CC(=O)O)C(=O)O,0.406% and -1.76% and 1.69%

# Biological target: Peroxisome proliferator-activated receptor alpha (Homo sapiens) (UniProt Q07869)
# Test: qHTS assay for small molecule agonists of the peroxisome proliferator-activated receptor alpha (PPARalpha) signaling pathway (AID 651778); also: potency is read from the fitted curve at half-maximal effect; as to max response: % of control where 0% means no effect
# Conditions: PathHunter PPARalpha complementation, chemiluminescence, 6 h; max response: hits give high values
# Outline: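 Cells plated at 2,000/well and held overnight at 37 C, 5% CO2, then compound added by pin tool for 6 hr; after PathHunter detection reagent and 60 min at room temperature, chemiluminescence from enzyme complementation was read.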
# Sequence of Peroxisome proliferator-activated receptor alpha (Homo sapiens) (Q07869 whole entry, looked up): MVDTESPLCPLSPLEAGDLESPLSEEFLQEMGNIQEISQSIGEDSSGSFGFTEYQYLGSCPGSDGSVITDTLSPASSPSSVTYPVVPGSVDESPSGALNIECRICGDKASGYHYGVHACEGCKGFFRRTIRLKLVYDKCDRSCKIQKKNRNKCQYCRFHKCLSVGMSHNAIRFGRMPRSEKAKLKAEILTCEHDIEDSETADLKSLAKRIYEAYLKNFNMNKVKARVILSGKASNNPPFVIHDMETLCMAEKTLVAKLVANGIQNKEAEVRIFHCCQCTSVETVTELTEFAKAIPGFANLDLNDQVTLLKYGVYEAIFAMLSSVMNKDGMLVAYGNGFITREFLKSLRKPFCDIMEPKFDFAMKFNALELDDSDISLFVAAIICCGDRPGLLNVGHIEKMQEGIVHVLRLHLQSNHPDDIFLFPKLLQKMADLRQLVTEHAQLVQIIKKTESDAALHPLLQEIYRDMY
SMILES,Potency,max response
CCCCCCCC/C=C\CCCCCCCC(=O)OC[C@@H](O)[C@H]1OC[C@H](O)[C@H]1O,39.8 µM (active),
C=Cc1ccccc1,,-2.11% and 2.32%
CCCCCCCCCC(=O)O,,5.25% and -0.468%
COC(C)=O,,6.49%
CC(=O)S[C@@H]1CC2=CC(=O)CC[C@]2(C)[C@H]2CC[C@@]3(C)[C@@H](CC[C@@]34CCC(=O)O4)[C@H]12,,-2.36%
CN(C)Cc1ccccc1,,-9.3%
O=S(=O)(c1ccccc1)N(CC(F)(F)F)c1ccc(C(O)(C(F)(F)F)C(F)(F)F)cc1,,-0.426%
O=C(O)CC(O)(CC(=O)O)C(=O)O,,-3.03% and 0.0721% and -1.17%
